Screening results from PubChem BioAssay.
mut p53 react = restores mutant p53 pathway signaling in SW480 cells | hit rate 1.5% among 28,000 | activation, % at 9.98 µM | SW480 PUMA-promoter luciferase, p53 mutant reactivation; in the data active means activation above about 52%; inconclusive means no clear call, values can overlap the other calls
STK33 kin inh = human STK33 kinase inhibition | inhibition, % at 12.5 µM | hit rate 0.44% among 27,000 | ADP-Glo luminescence, MBP substrate | Q9BYT3; in the data active means inhibition above about 20%; inconclusive means no clear call, values can overlap the other calls
Target sequence (Q9BYT3 whole entry, looked up): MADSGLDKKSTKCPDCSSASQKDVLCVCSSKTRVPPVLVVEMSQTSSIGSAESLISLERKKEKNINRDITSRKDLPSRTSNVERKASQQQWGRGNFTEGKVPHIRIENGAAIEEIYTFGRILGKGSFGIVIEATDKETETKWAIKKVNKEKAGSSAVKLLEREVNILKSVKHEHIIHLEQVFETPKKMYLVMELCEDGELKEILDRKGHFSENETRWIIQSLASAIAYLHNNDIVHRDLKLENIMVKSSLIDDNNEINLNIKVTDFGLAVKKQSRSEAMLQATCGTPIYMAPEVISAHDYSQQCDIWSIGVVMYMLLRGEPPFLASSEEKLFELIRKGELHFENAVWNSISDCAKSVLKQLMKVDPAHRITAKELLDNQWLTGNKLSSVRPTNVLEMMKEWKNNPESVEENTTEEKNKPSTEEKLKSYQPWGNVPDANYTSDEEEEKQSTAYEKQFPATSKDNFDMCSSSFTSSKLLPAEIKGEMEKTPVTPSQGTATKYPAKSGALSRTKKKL
ID4 binder = ID4 (human) binding; hit rate 1.2% among 31,000; AID 624137; P47928; small molecule microarray, Flag-ID4 binding, fluorescence F/B; calls only; call rule not given here;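 further: a binder raises fluorescence above local background on the spot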
* hit, by the source's call; i = inactive; ? = inconclusive; · = not tested or not shown; + = active, no number. Only some compounds are listed: those with a hit (about 2% of all), similar ones and a draw of the others.

SMILES	mut p53 react	STK33 kin inh	ID4 binder
CC(C(=O)O)c1ccc(C(=O)c2cccs2)cc1 (stereo unspecified)	·	0	i
COc1ccc(C(C)(C)C)cc1S(=O)(=O)NC1CC(C)(C)NC(C)(C)C1	-4	-1	i
C[C@H]1CN([C@@H](C)CO)C(=O)c2cccc(NC(=O)Nc3ccc4c(c3)OCO4)c2O[C@@H]1CN(C)C	58*	·	·
CCn1c(SCc2nc3ccccc3c(=O)[nH]2)nnc1-c1ccccc1F	-7	2	i
COC(=O)c1sccc1-c1ccc(-c2ccn(C(=O)c3ccc(Cl)cc3)n2)o1	97*	·	i
Cc1ccc(-c2ccc(CCC(=O)O)n2-c2ccc(N(C)C)cc2)cc1	9	-9	i
Cc1ccnc(SCC(=O)Nc2oc(-c3ccccc3)c(-c3ccccc3)c2C#N)n1	10	-6	i
COc1cc2ncnc(Nc3cccc(O)c3)c2cc1OC	-7	43*	·
Cc1ccc(-n2nc3cc(C)c(NC(=O)COc4cccc(C)c4)cc3n2)cc1	29	-2	i
CC(=O)n1nc(-c2ccc(Cl)cc2)nc1NCc1ccco1	148*	2	i
CC(C)(Oc1ccc(Cl)cc1)C(=O)NCc1ccco1	3	2	i
CCN(CC)CCCC(C)Nc1c2ccc(Cl)cc2nc2ccc(OC)cc12 (stereo unspecified)	-18	33*	·
Cc1nc2cc(NC(=O)NCc3ccco3)ccc2o1	58*	-3	i
COc1ccccc1OCC(=O)Nc1ccc(C)cc1[N+](=O)[O-]	119*	-1	i
C[C@H](CO)N1C[C@H](C)[C@H](CN(C)C(=O)Nc2ccccc2)Oc2ccc(NC(=O)CCCN(C)C)cc2C1=O	6	-1	i
COc1ccc(C(=O)NCC(=O)Nc2cccc(C(F)(F)F)c2)cc1	-8	-1	i
COc1ccc(C(=O)CSc2nnc(-c3ccccc3Cl)n2-c2ccccc2)cc1	-4	-5	i
Cc1ccc(-c2cc(-c3c(C)nn(C)c(=O)c3N)[nH]n2)cc1	86*	·	i
Cc1cc(Cl)ccc1OC(C)C(=O)Nc1cccc(-c2nnc(-c3ccccc3)o2)c1 (stereo unspecified)	85*	1	i
CC(C)[C@@H]1CC[C@@H](C)C[C@H]1OC(=O)c1ccccc1	·	2	·
C[C@H](CO)N1C[C@H](C)[C@H](CN(C)S(C)(=O)=O)Oc2c(NC(=O)Nc3ccc4c(c3)OCO4)cccc2C1=O	7	·	·
Cc1ccc(NC(=O)CCn2nc(-c3ccccc3)c3ccccc3c2=O)cc1	8	-2	i
NC(=O)CN(Cc1ccc(F)cc1)S(=O)(=O)c1ccc(Cl)cc1	25	0	i
COC(=O)C[C@H]1C(C)(C)C2(Cl)O[C@@]34CC2C(=O)[C@]1(C)C3CC[C@]1(C)C4=CC(=O)O[C@H]1c1ccoc1 (stereo partly specified)	·	1	·
Clc1cccc(C=NC=Nc2cccc(Cl)c2)c1	73*	·	i
SMILES	mut p53 react	STK33 kin inh	ID4 binder
COc1cccc2cc(C(=O)NCc3ccccn3)c(=O)oc12	84*	-3	i
O=C1c2ccccc2C(=O)N1CCN1CCCCC1	·	5	·
Cc1ccc(NC(=O)COc2ccc(C(C)(C)C)cc2Br)c([N+](=O)[O-])c1	40	-5	i
C=C1[C@@H]2CC[C@H]3[C@]4(C)C[C@H](O)C[C@@H](C(=O)OC)[C@H]4CC[C@]3(C2)[C@H]1O	·	-2	i
CC(=O)c1ccc(NC(=O)CSc2nnc(-c3cccs3)n2-c2ccccc2)cc1	-19	2	i
COc1cccc(N(CC(=O)Nc2ccc(OC)c(Cl)c2)S(C)(=O)=O)c1	0	-2	i
C=CC1c2cc(O)c(OC)cc2CCN1Cc1cc2c(cc1Br)OCO2 (stereo unspecified)	·	-1	i
Cc1ccc(Cl)c(OCC(O)Cn2cnc3ccccc32)c1 (stereo unspecified)	?	-5	i
CCCn1nnnc1NC(=O)COc1ccc(Cl)c(C)c1	-11	-1	i
CCc1cccc(C)c1NC(=O)CSc1nc2ccccc2c(=O)n1-c1cccc2ccccc12	-22	1	i
C[C@@H]1CN([C@H](C)CO)S(=O)(=O)c2ccc(C3=CCCC3)cc2O[C@H]1CN(C)C(=O)c1cccnc1	6	·	·
COc1cccc(C(=O)COc2ccc(NC(=O)c3ccccc3C)cc2)c1	0	-2	i
COc1ccc(OC(C)c2nc(-c3cccnc3)no2)cc1 (stereo unspecified)	-14	-2	i
O=C(CSc1nc(O)cc(=O)[nH]1)Nc1cc(Cl)cc(Cl)c1	3	-2	i
Cc1ccc2oc(-c3cccc(NC(=O)COc4ccc(Br)cc4)c3C)nc2c1	44	3	i
Cc1ccccc1C(=O)Nc1ccc2nc(SCC(=O)Nc3ccc([N+](=O)[O-])cc3)sc2c1	20	-5	i
Cc1cccc(NC(=O)c2ccc(OCC(=O)Nc3ccc(Cl)c(Cl)c3)cc2)c1C	-8	2	i
O=[N+]([O-])c1ccccc1S(=O)(=O)Nc1nccs1	-15	4	i
O=C(CSc1nc2ccc(NC(=O)c3ccccc3)cc2s1)Nc1cccc([N+](=O)[O-])c1	59*	6	i
CCOc1cccc2cc(C(=O)NCc3cccnc3)c(=O)oc12	-9	2	i
Cc1cc(C)c(NC(=O)CSc2nnc(-c3cccnc3)s2)c([N+](=O)[O-])c1	3	1	i
O=S(=O)(c1cccc2cccnc12)N1CCN(Cc2ccc(OCCO)cc2)CC1	·	0	+
Cc1cccc(OCC(=O)Nc2cccc(-c3nc4ccccc4s3)c2)c1	59*	1	i
Cc1sc2nc(SCc3nc4ccccc4[nH]3)n(-c3ccccc3)c(=O)c2c1C	0	1	i
COc1ccc(NC(=O)COc2ccc(CO)cc2OC)cc1	9	-1	i
SMILES	mut p53 react	STK33 kin inh	ID4 binder
Cc1cc(C)c(C)c(OCC(=O)NCc2ccccn2)c1	8	-1	i
CCn1c(SCC(=O)Nc2cccc(Br)c2)nnc1-c1ccco1	10	10	i
NCCNc1ccc([N+](=O)[O-])c(Sc2nc3ccccc3[nH]2)c1	-18	-2	i
CCCCOC(=O)c1cc2c(cn1)[nH]c1ccccc12	71*	-4	i
C[C@@H]1CN([C@@H](C)CO)C(=O)c2cc(NC(=O)CCCN(C)C)ccc2O[C@@H]1CN(C)Cc1ccc(C(=O)O)cc1	-2	·	+
COCCSc1nnc(NC(=O)c2sc3ccccc3c2Cl)s1	67*	-1	i
O=C(CC1CCOCC1)Nc1ccc(I)cc1	63*	·	i
